{"source": "PubChem BioAssay (EPA / NIEHS)", "note": "Records with an inconclusive call do not appear. Calls of active or inactive are those of the source. Rule for the calls: active = hit-call score of the fitted dose curve at least 0.9, where 1 is the maximum; inconclusive = response in the unintended direction; inactive = score below 0.9."}
{"target": "Bile acid receptor (Homo sapiens) (UniProt Q96RI1)", "sequence (Q96RI1 whole entry, looked up)": "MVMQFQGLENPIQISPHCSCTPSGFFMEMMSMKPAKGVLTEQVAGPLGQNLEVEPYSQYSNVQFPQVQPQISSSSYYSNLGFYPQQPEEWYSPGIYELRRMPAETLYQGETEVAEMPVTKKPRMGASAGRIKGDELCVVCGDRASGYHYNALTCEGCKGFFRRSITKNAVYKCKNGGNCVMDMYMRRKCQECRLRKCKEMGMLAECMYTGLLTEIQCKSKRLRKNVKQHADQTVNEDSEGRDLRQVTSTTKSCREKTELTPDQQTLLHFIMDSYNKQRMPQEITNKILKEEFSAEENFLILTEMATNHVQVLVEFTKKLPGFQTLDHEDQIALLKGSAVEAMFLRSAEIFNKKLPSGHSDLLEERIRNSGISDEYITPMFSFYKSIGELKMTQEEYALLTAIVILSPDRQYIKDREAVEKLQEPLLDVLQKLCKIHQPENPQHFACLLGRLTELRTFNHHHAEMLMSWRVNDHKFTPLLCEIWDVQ", "experiment": "OT_FXR_FXRSRC1_1440: Odyssey Thera (OT) 24-hour HEK293T Protein-Complementation Assay for Farnesoid X receptor/SRC-1 Co-activator (AID 2283384)", "description": "OT_FXR_FXRSRC1_1440 is a cell-based assay that uses HEK293T, a human kidney cell line, with measurements taken at 24 hours after chemical dosing in a 384-well plate.OT_FXR_FXRSRC1_1440 is one of one assay component(s) measured or calculated from the OT_FXR_FXRSRC1_1440 assay. It is designed to make measurements of protein fragment complementation, a form of binding reporter, as detected with fluorescence intensity signals by Protein-fragment Complementation technology.Data from the assay component OT_FXR_FXRSRC1_1440 was analyzed into 1 assay endpoint. This assay endpoint, OT_FXR_FXRSRC1_1440, was analyzed in the positive analysis fitting direction relative to DMSO as the negative control and baseline of activity. Using a type of binding reporter, measures of receptor for gain-of-signal activity can be used to understand the binding at the pathway-level as they relate to the gene NR1H4. Furthermore, this assay endpoint can be referred to as a primary readout, because the performed assay has only produced 1 assay endpoint. To generalize the intended target to other relatable targets, this assay endpoint is annotated to the nuclear receptor intended target family, where the subfamily is non-steroidal.\nProtein-fragment complementation assay, or PCA, is a method for the identification and quantification of protein-protein interactions. In the PCA, the proteins of interest (\"bait\" and \"prey\") are each covalently linked to fragments of a third protein (e.g. DHFR, which acts as a \"reporter\"). Interaction between the bait and the prey proteins brings the fragments of the reporter protein in close proximity to allow them to form a functional reporter protein whose activity can be measured."}
{"smiles": "ClC(Cl)(Cl)c1ccccc1", "outcome": "inactive"}
{"smiles": "CO/N=C(/C(=O)OC)c1ccccc1COc1ccccc1C", "AC50": "12.4 µM (active)"}
{"smiles": "CCOC(=O)c1ccccc1N", "outcome": "inactive"}
{"smiles": "O=P(OCC(Br)CBr)(OCC(Br)CBr)OCC(Br)CBr", "note": "(configuration not stated)", "AC50": "29 µM (active)"}
{"smiles": "Cc1ccc(N)cc1N", "outcome": "inactive"}
{"smiles": "CCCCN(CC)C(=O)SCCC", "outcome": "inactive"}
{"smiles": "O=[N+]([O-])c1ccc(Cl)c(Cl)c1", "outcome": "inactive"}
{"smiles": "CC(C)(C)N(NC(=O)c1ccc(Cl)cc1)C(=O)c1ccccc1", "outcome": "inactive"}
{"smiles": "Cc1ccc([N+](=O)[O-])cc1C", "outcome": "inactive"}
{"smiles": "CCCCC(CC)COC(=O)c1c(Br)c(Br)c(Br)c(Br)c1C(=O)OCC(CC)CCCC", "note": "(configuration not stated)", "outcome": "inactive"}
{"smiles": "CCCCC(CC)COP(=O)(Oc1ccccc1)Oc1ccccc1", "note": "(configuration not stated)", "outcome": "inactive"}
{"smiles": "CCOP(=S)(OCC)SCSCC", "outcome": "inactive"}
{"smiles": "O=S1(=O)OCC2C(CO1)C1(Cl)C(Cl)=C(Cl)C2(Cl)C1(Cl)Cl", "note": "(configuration not stated)", "AC50": "50 µM (active)"}
{"smiles": "CCNc1nc(Cl)nc(NC(C)(C)C)n1", "outcome": "inactive"}
{"smiles": "O=c1ssc(Cl)c1Cl", "AC50": "11.4 µM (active)"}
{"smiles": "CCC(C)(C)c1ccc(O)cc1", "outcome": "inactive"}
{"smiles": "CCCCc1ccc(O)cc1", "AC50": "67.9 µM (active)"}
{"smiles": "OCC1CO1", "note": "(configuration not stated)", "outcome": "inactive"}
{"smiles": "CCN(CC)c1ccccc1", "outcome": "inactive"}
{"smiles": "O=C(O)C1C(C(=O)O)C2(Cl)C(Cl)=C(Cl)C1(Cl)C2(Cl)Cl", "note": "(configuration not stated)", "outcome": "inactive"}
{"smiles": "O=P(Oc1ccccc1)(Oc1ccccc1)Oc1ccccc1", "outcome": "inactive"}
{"smiles": "O=NN1CCCC1", "outcome": "inactive"}
